Source: PubChem BioAssay AID1159580 (chemical genetic matrix, 2015)
Out of some 5,500 compounds screened, about 2,000 (36%) were called active. Inconclusive results (about 18%) are left out. No stated cut-off is given here; in the data, active means normalized growth mostly below about 0.91 (no sharp cut-off); inconclusive means no clear call, values can overlap the other calls; inactive means mostly above about 0.92. Some of the results follow.

Test: chemical genetic growth profiling, strain panel (AID 1159580);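 further: tested at 20 µM; growth read once vehicle control cultures reached saturation at 30 °C; 1 = growth at the plate median or of vehicle wells; lower values mean less growth of the strain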
Settings: S. cerevisiae deletion strains, growth OD

Measured: normalized growth

NC(N)=NCCN1CCCCCCC1
active: locus YLR262C, strain YPT6 (second series), hits give low values 1.25 [resistant] | locus YNL209W, strain ssb2, hits give low values 0.87
inactive: locus YJR043C, strain POL32, hits give low values 1 | locus YJR066W, strain TOR1, hits give low values 0.932 | locus YKL009W, strain mrt4, hits give low values 1.02 | locus YKL068W, hits give low values 1.01 | locus YKL085W, strain MDH1 (second series), hits give low values 1.01 | locus YKL085W, strain MDH1, hits give low values 1.01 | locus YKL160W, strain elf1, hits give low values 1.04 | locus YKR001C, strain vps1, hits give low values 1.03 | locus YKR026C, strain gcn3, hits give low values 1.03 | locus YKR091W, strain srl3, hits give low values 1.02 | locus YLL001W, strain dnm1, hits give low values 1.02 | locus YLL026W, hits give low values 1.03 | locus YLL041C, strain sdh2, hits give low values 1.02 | locus YLR027C, strain aat2, hits give low values 1.02 | locus YLR039C, strain RIC1, hits give low values 1 | locus YLR058C, strain SHM2, hits give low values 1.01 | locus YLR102C, strain apc9, hits give low values 1.02 | locus YLR113W, strain HOG1, hits give low values 0.985 | locus YLR221C, strain rsa3, hits give low values 1.05 | locus YLR258W, strain gsy2, hits give low values 1.03 | locus YLR262C, strain YPT6, hits give low values 1.03 | locus YLR268W, strain sec22, hits give low values 1.02 | locus YLR320W, strain mms22, hits give low values 1.05 | locus YLR330W, strain CHS5, hits give low values 1.01 | locus YLR342W, strain FKS1 (second series), hits give low values 1.02 | locus YLR342W, strain FKS1, hits give low values 1.06 | locus YLR357W, strain rsc2, hits give low values 1.03 | locus YLR370C, strain arc18, hits give low values 1.03 | locus YLR371W, strain rom2, hits give low values 1.02 | locus YLR384C, strain iki3, hits give low values 1.03 | locus YLR418C, strain cdc73, hits give low values 1.03 | locus YML016C, strain PPZ1, hits give low values 1.01 | locus YML032C, strain rad52, hits give low values 1.02 | locus YML120C, strain ndi1, hits give low values 1.04 | locus YML124C, strain tub3, hits give low values 1.03 | locus YMR058W, strain fet3, hits give low values 1.02 | locus YMR078C, strain ctf18, hits give low values 1.02 | locus YMR125W, strain sto1, hits give low values 1.03 | locus YMR129W, hits give low values 1.02 | locus YMR205C, strain PFK2, hits give low values 1.05 | locus YMR223W, strain ubp8, hits give low values 1.02 | locus YMR231W, strain pep5, hits give low values 1.04 | locus YMR307W, strain GAS1, hits give low values 0.992 | locus YNL067W, strain RPL9B, hits give low values 1 | locus YNL071W, strain lat1, hits give low values 1.03 | locus YNL128W, strain TEP1, hits give low values 1.02 | locus YNL183C, strain NPR1, hits give low values 0.959 | locus YNL233W, strain BNI4, hits give low values 1.01 | locus YNL248C, strain rpa49, hits give low values 1.04 | locus YNL250W, strain rad50, hits give low values 1.01 | locus YNL271C, strain bni1, hits give low values 1.02 | locus YNL298W, strain CLA4, hits give low values 1.03 | locus YNL307C, strain MCK1, hits give low values 1.02 | locus YNL322C, strain KRE1 (second series), hits give low values 1.05 | locus YNL322C, strain KRE1, hits give low values 1 | locus YNR049C, strain mso1, hits give low values 1.03 | locus YNR052C, strain pop2, hits give low values 1.01 | locus YOL012C, strain htz1 0.825 | locus YOL147C, strain pex11, hits give low values 1.02 | locus YOR001W, strain rrp6, hits give low values 0.997 | locus YOR061W, strain CKA2, hits give low values 1.01 | locus YOR069W, strain VPS5, hits give low values 1 | locus YOR070C, strain gyp1, hits give low values 1.05 | locus YOR080W, strain dia2, hits give low values 1.03 | locus YOR083W, strain WHI5, hits give low values 1.03 | locus YOR106W, strain vam3, hits give low values 1.05 | locus YOR136W, strain idh2, hits give low values 1.02 | locus YOR144C, strain elg1, hits give low values 1.02 | locus YOR184W, strain ser1, hits give low values 1.03 | locus YOR231W, strain MKK1, hits give low values 0.993 | locus YOR265W, strain rbl2, hits give low values 1.05 | locus YOR270C, strain vph1, hits give low values 1.07 | locus YOR290C, strain snf2, hits give low values 0.981 | locus YOR316C, strain cot1, hits give low values 1.02 | locus YPL051W, strain arl3, hits give low values 1.02 | locus YPL055C, strain LGE1, hits give low values 1.01 | locus YPL078C, strain atp4, hits give low values 1.03 | locus YPL106C, strain sse1, hits give low values 1.02 | locus YPL240C, strain hsp82, hits give low values 1.04 | locus YPL256C, strain CLN2, hits give low values 0.977 | locus YPR119W, strain clb2, hits give low values 1.03 | locus YPR141C, strain kar3, hits give low values 1.02 | locus YPR163C, strain tif3, hits give low values 1.03 | locus YPR167C, strain met16, hits give low values 1.02 | strain wtn01, hits give low values 1.03
